A selection: hits, their analogues and other compounds. The true share with any hit is near 4.1%.
DAX1 inh-1: blocks DAX1 repression of SF-1 activated StAR promoter | HEK293T StAR-luciferase reporter, SF-1/DAX-1 repression relief | inhibition, % at 6.8 µM | hit rate 1.1% among 370,000;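 active means inhibition above the mean over all tested compounds plus 3 SD, cut at about 3.6% in these data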;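 further: 0% = DAX-1 cells with DMSO and 100% = cells lacking DAX-1 with DMSO; higher inhibition means more luminescence from relief of DAX-1 repression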
DAX1 inh-2: inhibits human nuclear receptor DAX1. inhibition, % at 6.75 µM. hit rate 0.99% among 340,000. P51843. HEK293 Gal4-DAX1 luciferase reporter, luminescence;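 active means inhibition above the mean over all tested compounds plus 3 SD, cut at about 4.2% in these data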;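 further: 0% = DAX1-transfected cells with DMSO and 100% = empty-vector control cells with DMSO; inhibition shows as a rise in luminescence from relieved DAX1 repression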
Target sequence (P51843 207-470 limits assumed): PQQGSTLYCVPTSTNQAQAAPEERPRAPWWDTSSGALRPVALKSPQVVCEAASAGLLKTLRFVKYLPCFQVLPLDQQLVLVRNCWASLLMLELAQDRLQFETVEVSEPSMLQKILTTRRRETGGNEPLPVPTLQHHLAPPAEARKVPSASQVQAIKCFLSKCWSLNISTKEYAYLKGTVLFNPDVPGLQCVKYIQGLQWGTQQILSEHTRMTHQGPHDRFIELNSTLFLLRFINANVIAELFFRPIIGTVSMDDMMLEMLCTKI
hcDAF-12 act: activates DAF-12 receptor from parasite H. contortus. activation, % at 6.8 µM. hit rate 1.4% among 370,000. HEK293 hcDAF-12 lit1-tk-luc reporter, luminescence; 0% DMSO, 100% Δ7-dafachronic acid;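 active means activation above the mean of all tested compounds plus 3 SD, cut at about 5.5% in these data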;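 further: 100% = response to 3 µM Δ7-dafachronic acid high control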
ssDAF12 agonist: S. stercoralis DAF-12 activation, primary screen | HEK293 ssDAF-12/GRIP1 lit1-tk-luc reporter, luminescence; % of 3 µM dafachronic acid response | activation, % at 6.8 µM | hit rate 1% among 370,000;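 active means activation above the mean over all tested compounds plus 3 SD, cut at about 0.9% in these data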;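 further: 0% = DMSO-only wells and 100% = 3 µM delta7-dafachronic acid wells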
hgDAF12 agonist: hgDAF-12 agonism, primary luciferase screen | HEK293 GAL4-hgDAF12 UAS-luciferase reporter, agonist luminescence; normalized to butyrate control | activation, % at 6.8 µM | hit rate 1.8% among 370,000 | AID 687014;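 active means activation above a cutoff set at the mean of all screened compounds plus 3 SD, cut at about 10% in these data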;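 further: 0% = DMSO wells and 100% = sodium butyrate wells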
Numbers without * were called inactive; . = not tested or not shown.

SMILES | DAX1 inh-1 | DAX1 inh-2 | hcDAF-12 act | ssDAF12 agonist | hgDAF12 agonist
Cc1ccc(NC(=O)c2ccc(Nc3ccccc3F)nc2)cc1 | 0 | 0 | 2 | 1.2* | 5
CC1(C)C2CCC1(C(=O)O)c1nc3ccccc3nc12 (centres undefined) | 0 | 4.8* | -2 | -1 | 0
CSc1ccc(/C=C(\NC(=O)c2ccccc2)C(=O)NCCN2CCOCC2)cc1 | 0 | 5.2* | -1 | -1 | 0
C/C(=N\NC(=O)COc1ccc(C)cc1C(C)C)c1ccc(-n2ccnc2)cc1 | 0 | 0 | -3 | -2 | 11*
CNS(=O)(=O)c1ccc(CNC[C@H]2O[C@@H](n3ccc(N)nc3=O)[C@H](O)[C@@H]2O)cc1 | -1 | 4.6* | -1 | -1 | -1
COc1cccc(CNC(=O)[C@H]2CCCN2C(=O)C2CCCN2C(=O)c2ccc(OC)c(F)c2)c1 (some centres undefined) | 0 | . | -1 | -1 | 0
COc1cc2ccccc2cc1C(=O)Nc1ccc(N2CCN(C)CC2)cc1 | 2 | 0 | 3 | 0 | 13*
O=C(Nc1cnc2sccn2c1=O)c1ccccc1Cl | 3.9* | 0 | 3 | -1 | 9
CCOC(=O)C(NC(=O)c1cccc(Cl)c1)(OCc1ccc(F)cc1)C(F)(F)F (centres undefined) | 0 | -2 | 0 | -1 | 1
COc1cccc(-c2ccc(CC[C@H]3O[C@H]4CC[C@H](CO)O[C@H]4C[C@H]3NS(C)(=O)=O)cc2)c1 | 0 | . | -1 | -1 | 0
COc1ccc(CN2CN(S(=O)(=O)c3cccs3)c3nc4ccccc4nc32)cc1 | 1 | 2 | 2 | 0 | 13*
C=CCN1C(=O)[C@@H](CC(=O)N2CCCCC2)[C@]2(C(=O)OC)CCCCC=C12 | 1 | . | -2 | -1 | -2
CCOC(=O)c1ccc(NC(=O)CCn2nnc3ccccc32)cc1 | 0 | 0 | 1 | -1 | 4
COC(=O)C1CN(C2CC2)CCS(=O)(=O)N1Cc1cn(Cc2ccc(C)cc2)nn1 (centres undefined) | 1 | . | 0 | -1 | 1
Cc1ccc([N+](=O)[O-])cc1S(=O)(=O)N1CCN(C)CC1 | 0 | 6.3* | 0 | -1 | 0
COc1ccc([C@H]2OC(=O)C[C@@H]2C(=O)N2CCN(c3ccccc3F)CC2)cc1OC | -1 | . | 0 | -2 | 0
CC(C)[C@H](NC(=O)N1CC(=O)Nc2ccccc21)C(=O)N[C@H](Cc1c[nH]c2ccccc12)C(=O)O | 1 | 4 | 3 | 1.6* | 1
CCOC(=O)[C@@]12CCC3=C1N(CCC3)C(=O)[C@H](CC(=O)NCc1ccc(OC)c(OC)c1)C2 | 0 | . | -3 | -1 | 1
COc1ccc(CCC[C@@H](CCC(=O)N(c2ccccc2)c2ccccc2)CCc2ccccc2)cc1 | 0 | . | -2 | -2 | 2
COc1ccc2c(c1)CC/C2=N\OC(=O)c1ccccc1C | 1 | 2 | 2 | 2.1* | 9
CC(=O)CC[C@H]1CC[C@]2(CCCN(Cc3nccn3C)C2)O1 | 1 | . | 0 | -1 | -3
Nc1cccc(-c2nc3cc(S(=O)(=O)c4ccc5oc(-c6cccc(N)c6)nc5c4)ccc3o2)c1 | 0 | 0 | -1 | -2 | -2
Cn1nc(-c2ccccc2)cc1NS(=O)(=O)c1ccc(C#N)cc1 | 0 | 4.3* | 0 | -1 | 0
O=C(OCC#CCSc1nnc(-c2cccc3ccccc23)o1)c1sccc1Cl | . | . | 0 | -1 | 6
COC(=O)CC#C[C@H](C)[C@@H](NS(=O)(=O)c1ccc([N+](=O)[O-])cc1)C(C)(C)C | 1 | . | 0 | -1 | 1
SMILES | DAX1 inh-1 | DAX1 inh-2 | hcDAF-12 act | ssDAF12 agonist | hgDAF12 agonist
CC(=C1C(=O)c2ccccc2C1=O)N1CCc2ccccc2C1 | 1 | 1 | 5.7* | -1 | 3
CCCOc1ccc(C(=O)Nc2ccc(Cl)cn2)cc1 | 3 | -1 | 5.8* | 0 | 10
Cn1cc(CCOCc2ccccc2)c2ccccc21 | 2 | . | 3 | 0 | 6
O=C(CSc1nc(=O)n2ccccc2n1)NCCc1ccccc1 | 3.9* | 0 | 0 | 0 | 0
Oc1ccc(/C=N/Nc2ncnc3c2ncn3Cc2ccccc2)cc1O | 0 | 0 | -2 | 1.3* | 1
N/C(=N\OC(=O)c1ccc(Cl)cc1Cl)c1ccccn1 | 0 | -5 | -2 | -2 | -11
COc1cccc(Cn2ncc3c4sc(S(C)=O)cc4n(C)c3c2=O)c1 (centres undefined) | . | . | -4 | -2 | 0
Cc1ccc(C)c(OCCCC(=O)NC2CCCCC2)c1 | 0 | 2 | 0 | -2 | 2
CCN(CC)CC(O)CN1C(=O)NC(C)(C)C1=O (centres undefined) | -1 | 4.3* | -2 | -1 | 1
O=C(CSc1nc2c(c(=O)[nH]1)CCCC2)N1CCOCC1 | 0 | . | 0 | -1 | 4
c1c2c(cc3sc(N4CCCCC4)nc13)OCO2 | 3 | -1 | 6.0* | 1 | 9
CN(C)S(=O)(=O)c1cccc(C(=O)N2CCN(C(=O)C3CCCO3)CC2)c1 (centres undefined) | 3.8* | 2 | 0 | -1 | -1
CCOC(=O)C1(Cc2cccc(OC)c2)CCCN(C(=O)CCc2cccnc2)C1 (centres undefined) | 0 | 4 | 0 | -1 | 12*
Cc1ccc(Cn2nnc3c2-c2ccccc2S(=O)(=O)N(C(C)(C)C)C3)cc1 | -1 | . | -2 | -2 | 0
Cc1ccc(/C=N/OC(=O)c2c(C)noc2-c2snnc2C)cc1 | 0 | 5.7* | 0 | -1 | 0
CCN(CC)C(=O)CSc1ncnc2c(-c3cccs3)nsc12 | 1 | 1 | 2 | 0.9* | 2
COc1ccc(O)c(C(=O)CC(=O)c2ccc(F)cc2)c1 | 1 | -4 | 8.1* | 1.0* | 15*
O=C(Nc1ccccc1O)c1cc2cc(Br)ccc2oc1=O | 0 | 2 | 2 | 1.1* | 7
Cc1cccnc1NC(=O)CNC(=O)c1sc2ccccc2c1Cl | 0 | 0 | 1 | 0 | 1
CC(=O)N(C)c1ccc(NC(=O)c2ccco2)cc1 | 3.8* | 0 | 5 | 0 | 7
CC1(C(=O)NS(=O)(=O)c2ccccc2Cl)CCN1C(=O)C/C=C/c1ccccc1 (centres undefined) | 0 | . | 0 | -1 | 12*
COC(=O)C1(C(=O)OC)C[C@H](/C=C/c2ccccc2)N(Cc2ccccc2OC)[C@@H]1c1cccc(Br)c1 | 0 | . | -1 | 0 | 3
COc1ccc(C2c3c(nc[nH]c3=O)Oc3nc[nH]c(=O)c32)cc1 | . | -1 | . | . | .
Cc1cccc(NC(=O)C(C)SCc2nc3sc4c(c3c(=O)[nH]2)CCCC4)n1 (centres undefined) | -2 | -1 | 2 | 1.3* | 2
O=Cc1c(-c2ccc(F)cc2)nc2ccccn12 | 0 | 0 | -2 | -1 | -1
COc1ccc(N/C(=C\C(=O)c2ccccc2)c2ccccc2)cc1OC | 2 | . | -1 | -1 | 5
CCn1c(COc2ccc(Cl)cc2)nnc1SCC(=O)Nc1ccc(Oc2ccccc2)cc1 | 0 | . | -2 | -1 | 0
C/C(=N\Nc1ccccn1)c1cccs1 | 3.9* | 3 | 3 | 0 | 10
CC(C)(C)c1ccc(C#C[C@@H]2C=C[C@H](O)[C@@H](COC(=O)Nc3ccccc3)O2)cc1 | 1 | . | 5.8* | 1.9* | 5

High-throughput results as filed in PubChem BioAssay.
